# Records with an inconclusive call do not appear. Calls of active or inactive are those of the source. The calls were made as follows: active = hit-call score of the fitted dose curve at least 0.9, where 1 is the maximum; inconclusive = response in the unintended direction; inactive = score below 0.9.
# Target: guinea pig Leukotriene D4 Receptor (LTD4), CYSLTR1 (gene 100135514) (UniProt Q2NNR5)
# Experiment: NVS_GPCR_gLTD4: NovaScreen (NVS) G Protein-Coupled Receptor Assay for guinea pig Leukotriene D4 Receptor (LTD4) (AID 2283248)
# Procedure, shortened: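 Guinea pig lung membrane preparation; bound radioligand measured by filter scintillation after 1 h, loss of signal versus DMSO marking displacement. Compounds tested at 25 uM in duplicate, hits retested to max 50 uM.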
# guinea pig Leukotriene D4 Receptor (LTD4), CYSLTR1 (gene 100135514), sequence (Q2NNR5 whole entry, looked up): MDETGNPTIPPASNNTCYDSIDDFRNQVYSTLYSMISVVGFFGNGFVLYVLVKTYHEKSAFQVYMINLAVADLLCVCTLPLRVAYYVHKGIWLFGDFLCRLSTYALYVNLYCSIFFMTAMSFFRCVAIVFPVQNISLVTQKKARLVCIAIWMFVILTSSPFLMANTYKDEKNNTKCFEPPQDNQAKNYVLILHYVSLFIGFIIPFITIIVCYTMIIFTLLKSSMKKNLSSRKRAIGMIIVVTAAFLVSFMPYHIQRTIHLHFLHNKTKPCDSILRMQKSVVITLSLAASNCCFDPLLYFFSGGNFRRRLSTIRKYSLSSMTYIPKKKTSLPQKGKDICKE
row,SMILES,AC50
1,[Cl-].[Cl-].[Hg+2],1.4 µM (active)
2,CCC[CH2][Sn]([Cl])([CH2]CCC)[CH2]CCC,1.86 µM (active)

# — PubChem BioAssay (EPA / NIEHS)
